One assay relates to MCC-13. The assay can be described thus: qHTS assay to identify novel small-molecules to repurpose for Merkel cell carcinoma treatment (AID 1296009). Further: nearly all actives have a fitted effect of over 60% in size. The conditions noted are these: MCC and control cell lines, CellTiter-Glo viability, 72 h; series mostly up to 46 µM. The gist of the method:
(§1)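 Cells were treated for 72 hr at 37 degree celsius with compounds in 8- or 11-point dose response. Viability was read by CellTiter-Glo luminescence, normalized to no-cell (cytotoxicity) and DMSO controls.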

Another assay has as its system MCC-26. The description is as above. The conditions noted are these: MCC and control cell lines, CellTiter-Glo viability, 72 h; series mostly up to 46 µM. The gist of the method: as §1
For the next assay, the system named is MKL-1. The assay is described as above. To be noted: MCC and control cell lines, CellTiter-Glo viability, 72 h; series mostly up to 46 µM. The essentials:
as §1
For orientation: Cellular ATP, detected with luciferase, serves as a proxy for viable cell number.

The subject of the next assay is MKL-2. The description is as above. To be noted: MCC and control cell lines, CellTiter-Glo viability, 72 h; series mostly up to 46 µM. The gist of the method:
as §1

In the next assay the test system is WaGa. Described as above. To be noted: MCC and control cell lines, CellTiter-Glo viability, 72 h; series mostly up to 46 µM. The gist of the method: as §1
Another assay relates to C33A. The assay can be described thus: Primary qHTS to identify gynecologic anti-cancer compounds using libraries of approved drugs and bioactive compounds (AID 1345084). Further: nearly all actives have a fitted effect of over 55% in size. The conditions noted are these: Gynecologic cancer cell panel viability, ATPlite luminescence, 48 h; series mostly up to 57.5 µM. The gist of the method:
(§2)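 Five-concentration response, 48 h; readout is ATP-driven luciferase luminescence.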
(In general: qHTS replaces the single test concentration by a dilution series.)

The subject of the next assay is CASKI. Described as above. To be noted: Gynecologic cancer cell panel viability, ATPlite luminescence, 48 h; series mostly up to 57.5 µM. The essentials: as §2
Another assay concerns UISO. The assay can be described thus: qHTS assay to identify novel small-molecules to repurpose for Merkel cell carcinoma treatment (AID 1296009). Further: nearly all actives have a fitted effect of over 60% in size. The conditions noted are these: MCC and control cell lines, CellTiter-Glo viability, 72 h; series mostly up to 46 µM. The gist of the method: as §1
A further assay deals with NIH3T3. The assay is described as above. To be noted: MCC and control cell lines, CellTiter-Glo viability, 72 h; at 44.8 µM (top of the series) unless noted. The gist of the method: as §1

Results filed as inconclusive are left out. Calls of active or inactive are those of the source. The call rests on the fitted dose curve; in most records, active means well fitted curve in the direction sought with a large enough effect; inconclusive means small, poorly fitted or top-dose-only effect, or another doubt; inactive means no such curve, though single readings can be large; an effect the other way counts as inactive or inconclusive.
Potency means the concentration at half of the fitted maximal effect.

In the case of `CC(C)c1cc(C(C)C)c(CC(=O)NS(=O)(=O)Oc2c(C(C)C)cccc2C(C)C)c(C(C)C)c1`, the Potency result in the assay on MCC-13, with MCC-26, in the assay with MKL-1, in the assay on MKL-2, with WaGa and in the assay on C33A was “inactive” each time. The Potency result with CASKI is “inactive”.

Regarding `c1ccc(CNc2nc(NCc3ccccc3)c3ccccc3n2)cc1`, the Potency entry with MCC-13, in the assay on MCC-26, in the assay on MKL-1, in the assay on UISO and with WaGa was “inactive” throughout. In addition, the Potency in the assay with MKL-2 is 18.7 µM (active).

For the compound `Cn1cc(-c2cnn3c(N)c(Br)c([C@H]4CCCNC4)nc23)cn1`, the Potency entry in the assay with MCC-13 and in the assay on MCC-26 was “inactive” throughout. The Potency with MKL-2 and in the assay with WaGa was 1.32 µM (active) each time.

In the case of `O=C1CSC(=O)N1C(CCc1ccncc1)COc1ccc(-c2cccc([N+](=O)[O-])c2)cc1` (stereo not drawn), the Potency result with MCC-13 and with MCC-26 was “inactive” throughout. Moreover, the Potency was 18.7 µM (active) in the assay on MKL-2, 13.2 µM (active) in the assay on UISO and 16.6 µM (active) in the assay on WaGa.

As to `CCOc1cc2ncc(C#N)c(Nc3ccc(OCc4ccccn4)c(Cl)c3)c2cc1NC(=O)C=CCN(C)C`, the Potency result in the assay with MCC-13, in the assay on MCC-26, in the assay on MKL-1 and with WaGa was “inactive” in each case.

As to `CCc1nc(-c2cccc(C)c2)c(-c2ccnc(NC(=O)c3ccccc3)c2)s1`, the Potency entry in the assay on MCC-13, in the assay with MCC-26, in the assay on C33A and in the assay with CASKI was “inactive” throughout.

As for `CCOc1cc2c(c(F)c1OCC)C(=N)N(CC(=O)c1cc(N3CCOCC3)c(OC)c(C(C)(C)C)c1)C2`, the Potency entry in the assay with MCC-13, in the assay with MCC-26, in the assay on WaGa and in the assay on CASKI was “inactive” in each case.

In the case of `Cc1cc(Nc2ncc3c(n2)N(C)C(=O)N(c2cc(NC(=O)c4cccc(C(F)(F)F)c4)ccc2C)C3)n(C)n1`, the Potency was 2.09 µM (active) with MCC-13, 1.18 µM (active) in the assay on MCC-26 and 0.526 µM (active) in the assay on UISO.

With `CC(C)c1cnn2c(NCc3ccccc3)cc(NCCCCCCN)nc12`, the Potency entry in the assay on MCC-13, with MCC-26, in the assay on UISO and with WaGa was “inactive” each time.

Turning to `NC(=O)N1CCC(CC(=O)N2CCC([C@H]3c4ncc(Br)cc4CCc4cc(Cl)cc(Br)c43)CC2)CC1`, the Potency entry in the assay with MCC-13 and in the assay with MCC-26 was “inactive” each time. Also, the Potency in the assay with WaGa was 11.8 µM (active).

Regarding `CCCNC(=O)[C@H]1O[C@H]1C(=O)N[C@H](C(=O)N1CCC[C@@H]1C(=O)OC)C(C)CC` (stereo partly drawn), the Potency was 20.9 µM (active) in the assay with MCC-13; 5.26 µM (active) with MKL-1; 3.32 µM (active) in the assay on MKL-2; 18.7 µM (active) with UISO; 8.33 µM (active) in the assay with WaGa.

Regarding `CC(C)(N)c1ccc(-c2nc3ccccc3nc2-c2ccccc2)cc1`, the Potency entry in the assay on MCC-13, in the assay on MCC-26 and in the assay on C33A was “inactive” in each case. Further, the Potency in the assay with WaGa is 18.7 µM (active).

With `COc1cccc2c1C(=O)c1c(O)c3c(c(O)c1C2=O)C[C@@](O)(C(=O)CO)C[C@H]3O[C@H]1C[C@H](N)[C@H](O)[C@H](C)O1`, the Potency in the assay on MCC-13 was 2.64 µM (active); with MCC-26, 2.35 µM (active); in the assay on MKL-1 it was 0.118 µM (active); in the assay with WaGa, 0.0743 µM (active).

Consider `O=c1[nH]c(=O)n([C@H]2C[C@@H](O)[C@@H](CO)O2)cc1C=CBr`, for which the Potency entry in the assay on MCC-13, with MKL-1, in the assay on MKL-2, with UISO and with WaGa was “inactive” throughout. In addition, the compound was classed as inactive in the assay on NIH3T3.

On to `Cc1ccc(-n2[nH]c(C)c(N=Nc3cccc(-c4cccc(C(=O)O)c4)c3O)c2=O)cc1C`, for which the Potency entry with MCC-13, in the assay with MCC-26, in the assay with C33A and in the assay on CASKI was “inactive” each time.

As to `CC(C)NC[C@@H](C(=O)N1CCN(c2ncnc3c2[C@H](C)C[C@H]3O)CC1)c1ccc(Cl)cc1`, the Potency entry with MCC-13 and with MCC-26 was “inactive” each time. Besides, the Potency is 1.66 µM (active) in the assay with MKL-2 and 2.09 µM (active) with WaGa.

Regarding `CC(=O)SCC(Cc1ccccc1)C(=O)NCC(=O)OCc1ccccc1` (stereo not drawn), the Potency entry in the assay with MCC-13 and in the assay on MCC-26 was “inactive” each time. Besides, the Potency with MKL-2 is 0.209 µM (active); with UISO, 14.8 µM (active).

Take `C=C1C(=O)O[C@H]2[C@@H]1CCC(C)=CCC[C@@]1(C)O[C@@H]21`: the Potency was 16.6 µM (active) in the assay with MCC-13; 7.43 µM (active) with MKL-1; 1.87 µM (active) with MKL-2; 14.8 µM (active) in the assay with UISO; 7.43 µM (active) with WaGa.

On to `N#Cc1c(C2CCNCC2)cc(-c2c(O)cccc2OCC2CC2)nc1N`, for which the Potency entry with MCC-13, in the assay on MCC-26, with MKL-1 and with C33A was “inactive” in each case.

Regarding `Cn1cc(CNCC2CCN(c3ncc(C(=O)NO)cn3)CC2)c2ccccc21`, the Potency with MCC-13 was 0.833 µM (active); with MCC-26 it was 0.59 µM (active); in the assay on MKL-2, 0.0332 µM (active); in the assay on UISO, 0.264 µM (active); in the assay with WaGa, 0.0296 µM (active).

With `OCCNC1CCCc2c1[nH]c1ccc(-c3ccccc3)cc21` (stereo not drawn), the Potency entry in the assay with MCC-13 and in the assay with MCC-26 was “inactive” in each case. The Potency in the assay on MKL-2 is 26.4 µM (active).

In the case of `CC(N[C@H]1CCCC[C@H]1NC(=O)c1ccc(Cl)cc1)c1cccc2ccccc12` (stereo partly drawn), the Potency result in the assay with MCC-13, in the assay with MCC-26 and in the assay on UISO was “inactive” in each case. Moreover, the Potency in the assay on MKL-2 is 0.418 µM (active).

`CC(C)C[C@H](NC(=O)[C@@H](NC(=O)c1cccc(-c2ccccc2)n1)[C@@H](C)O)B(O)O`: the Potency was 0.264 µM (active) with MCC-13; 0.148 µM (active) in the assay on MCC-26; 0.0418 µM (active) in the assay with MKL-2; 0.0833 µM (active) in the assay on WaGa; 0.112 µM (active) in the assay with CASKI.

For `CN(C)c1ccc2cc(C(=O)N[C@@H](CCCN=C(N)CCl)C(=O)NCc3ccccc3)ccc2c1`, the Potency entry in the assay with MCC-13 and in the assay with MCC-26 was “inactive” in each case. Moreover, the Potency in the assay with MKL-2 is 26.4 µM (active); with UISO, 13.2 µM (active).

In the case of `CC(C=CC1=C(C)CCCC1(C)C)=CC=CC(C)=CC(=O)Nc1ccc(O)cc1`, the Potency entry in the assay with MCC-13 and in the assay on MCC-26 was “inactive” each time. In addition, the Potency in the assay with MKL-2 is 30.3 µM (active).

On to `COc1ccnc2[nH]cc(C(=O)C(=O)N3CCN(C(=O)c4ccccc4)C[C@@H]3C)c12`, for which the Potency entry in the assay on MCC-13, with MKL-1, with MKL-2, in the assay with UISO and in the assay with WaGa was “inactive” in each case.
